The assay addresses pT7_6His-AlfaTag-HOXD13 (human, UniProt P35453 263-343). Put plainly: PADIT-seq. The note with it: dsDNA, one strand shown.
Sequence of pT7_6His-AlfaTag-HOXD13 (P35453 263-343): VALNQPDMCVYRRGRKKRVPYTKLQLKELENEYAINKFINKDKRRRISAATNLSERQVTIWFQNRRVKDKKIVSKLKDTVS
Turning to “CTCGAGGATATCAAGATCTGGCCTCGGCGTCGTAAAAGGAACCTCTAGCTAGCCGACTCACTATAGGGATAATCGCCCTGAGCAAAGACC”, the binding signal is 2.57 ± 0.0709 log2FC.
As for “CTCGAGGATATCAAGATCTGGCCTCGGCAGGCTAAAAGGAACCTCTAGCTAGCCGACTCACTATAGGGATAATCGCCCTGAGCAAAGACC”, the figure is -0.781 ± 0.0984 log2FC.
As for “CTCGAGGATATCAAGATCTGGCCTCGGCATTTTACCTGGAACCTCTAGCTAGCCGACTCACTATAGGGATAATCGCCCTGAGCAAAGACC”, the figure is -0.0491 ± 0.129 log2FC; as for “CTCGAGGATATCAAGATCTGGCCTCGGCGCATTAAAAGGAACCTCTAGCTAGCCGACTCACTATAGGGATAATCGCCCTGAGCAAAGACC”, 1.77 ± 0.0683 log2FC; as for “CTCGAGGATATCAAGATCTGGCCTCGGCTAAGTAAAAGGAACCTCTAGCTAGCCGACTCACTATAGGGATAATCGCCCTGAGCAAAGACC”, 0.166 ± 0.108 log2FC.
As for “CTCGAGGATATCAAGATCTGGCCTCGGCGCGTTTGCGGGAACCTCTAGCTAGCCGACTCACTATAGGGATAATCGCCCTGAGCAAAGACC”, the figure is -0.387 ± 0.156 log2FC; as for “CTCGAGGATATCAAGATCTGGCCTCGGCTTTTTAGCAGGAACCTCTAGCTAGCCGACTCACTATAGGGATAATCGCCCTGAGCAAAGACC”, 0.699 ± 0.0959 log2FC.
The sequence “CTCGAGGATATCAAGATCTGGCCTCGGCCACTTAAAAGGAACCTCTAGCTAGCCGACTCACTATAGGGATAATCGCCCTGAGCAAAGACC” returned a binding signal of 1.17 ± 0.0931 log2FC.
Under “CTCGAGGATATCAAGATCTGGCCTCGGCCTACTAAAAGGAACCTCTAGCTAGCCGACTCACTATAGGGATAATCGCCCTGAGCAAAGACC” stands 1.25 ± 0.0954 log2FC.
For “CTCGAGGATATCAAGATCTGGCCTCGGCCTTTTAGGGGGAACCTCTAGCTAGCCGACTCACTATAGGGATAATCGCCCTGAGCAAAGACC”, the binding signal worked out at 1.1 ± 0.083 log2FC.
As for “CTCGAGGATATCAAGATCTGGCCTCGGCAAAGTAAAAGGAACCTCTAGCTAGCCGACTCACTATAGGGATAATCGCCCTGAGCAAAGACC”, the figure is 0.197 ± 0.0829 log2FC; as for “CTCGAGGATATCAAGATCTGGCCTCGGCCTTTTACATGGAACCTCTAGCTAGCCGACTCACTATAGGGATAATCGCCCTGAGCAAAGACC”, 1.85 ± 0.0771 log2FC; as for “CTCGAGGATATCAAGATCTGGCCTCGGCCTTTTATGAGGAACCTCTAGCTAGCCGACTCACTATAGGGATAATCGCCCTGAGCAAAGACC”, 3.45 ± 0.0923 log2FC.
Under “CTCGAGGATATCAAGATCTGGCCTCGGCTTTTTAAGTGGAACCTCTAGCTAGCCGACTCACTATAGGGATAATCGCCCTGAGCAAAGACC” stands 1.17 ± 0.094 log2FC; under “CTCGAGGATATCAAGATCTGGCCTCGGCTAAATAAAAGGAACCTCTAGCTAGCCGACTCACTATAGGGATAATCGCCCTGAGCAAAGACC”, 1.68 ± 0.0988 log2FC; under “CTCGAGGATATCAAGATCTGGCCTCGGCTGATGGGCGGGAACCTCTAGCTAGCCGACTCACTATAGGGATAATCGCCCTGAGCAAAGACC”, -0.976 ± 0.109 log2FC.
As for “CTCGAGGATATCAAGATCTGGCCTCGGCGAGGTAAAAGGAACCTCTAGCTAGCCGACTCACTATAGGGATAATCGCCCTGAGCAAAGACC”, the figure is -0.51 ± 0.0909 log2FC; as for “CTCGAGGATATCAAGATCTGGCCTCGGCGCGGAAGCGGGAACCTCTAGCTAGCCGACTCACTATAGGGATAATCGCCCTGAGCAAAGACC”, -0.566 ± 0.121 log2FC; as for “CTCGAGGATATCAAGATCTGGCCTCGGCCGCCCAGCAGGAACCTCTAGCTAGCCGACTCACTATAGGGATAATCGCCCTGAGCAAAGACC”, -0.927 ± 0.127 log2FC.
For “CTCGAGGATATCAAGATCTGGCCTCGGCACCCCACGCGGAACCTCTAGCTAGCCGACTCACTATAGGGATAATCGCCCTGAGCAAAGACC”, the binding signal was -1.03 ± 0.136 log2FC.
As for “CTCGAGGATATCAAGATCTGGCCTCGGCACGATAAAAGGAACCTCTAGCTAGCCGACTCACTATAGGGATAATCGCCCTGAGCAAAGACC”, the figure is 1.32 ± 0.0937 log2FC.
As for “CTCGAGGATATCAAGATCTGGCCTCGGCCTTTTATTTGGAACCTCTAGCTAGCCGACTCACTATAGGGATAATCGCCCTGAGCAAAGACC”, the figure is 2.69 ± 0.0648 log2FC.
As for “CTCGAGGATATCAAGATCTGGCCTCGGCTTTCTAAAAGGAACCTCTAGCTAGCCGACTCACTATAGGGATAATCGCCCTGAGCAAAGACC”, the figure is -0.511 ± 0.118 log2FC; as for “CTCGAGGATATCAAGATCTGGCCTCGGCTCATTAAAAGGAACCTCTAGCTAGCCGACTCACTATAGGGATAATCGCCCTGAGCAAAGACC”, 2.97 ± 0.0761 log2FC; as for “CTCGAGGATATCAAGATCTGGCCTCGGCCCCTGGGCGGGAACCTCTAGCTAGCCGACTCACTATAGGGATAATCGCCCTGAGCAAAGACC”, -0.981 ± 0.122 log2FC.
“CTCGAGGATATCAAGATCTGGCCTCGGCCTTTTAAGTGGAACCTCTAGCTAGCCGACTCACTATAGGGATAATCGCCCTGAGCAAAGACC” came in with a binding signal of 1.38 ± 0.0835 log2FC.
As for “CTCGAGGATATCAAGATCTGGCCTCGGCTTTTTACGGGGAACCTCTAGCTAGCCGACTCACTATAGGGATAATCGCCCTGAGCAAAGACC”, the figure is 3.16 ± 0.0883 log2FC.
As for “CTCGAGGATATCAAGATCTGGCCTCGGCCTTTTATCCGGAACCTCTAGCTAGCCGACTCACTATAGGGATAATCGCCCTGAGCAAAGACC”, the figure is 0.939 ± 0.078 log2FC; as for “CTCGAGGATATCAAGATCTGGCCTCGGCGCGCGAGCGGGAACCTCTAGCTAGCCGACTCACTATAGGGATAATCGCCCTGAGCAAAGACC”, -0.654 ± 0.136 log2FC.
As for “CTCGAGGATATCAAGATCTGGCCTCGGCCGCCCAGAGGGAACCTCTAGCTAGCCGACTCACTATAGGGATAATCGCCCTGAGCAAAGACC”, the figure is -1.03 ± 0.139 log2FC; as for “CTCGAGGATATCAAGATCTGGCCTCGGCATTATAAAAGGAACCTCTAGCTAGCCGACTCACTATAGGGATAATCGCCCTGAGCAAAGACC”, 2.37 ± 0.0729 log2FC.
Consider “CTCGAGGATATCAAGATCTGGCCTCGGCTAGTTAAAAGGAACCTCTAGCTAGCCGACTCACTATAGGGATAATCGCCCTGAGCAAAGACC”, for which the binding signal amounted to 2.53 ± 0.0756 log2FC.
Under “CTCGAGGATATCAAGATCTGGCCTCGGCACACTAAAAGGAACCTCTAGCTAGCCGACTCACTATAGGGATAATCGCCCTGAGCAAAGACC” stands 0.427 ± 0.0841 log2FC; under “CTCGAGGATATCAAGATCTGGCCTCGGCCTTTTATTAGGAACCTCTAGCTAGCCGACTCACTATAGGGATAATCGCCCTGAGCAAAGACC”, 3.32 ± 0.0849 log2FC.
Sequence “CTCGAGGATATCAAGATCTGGCCTCGGCCGCATAAAAGGAACCTCTAGCTAGCCGACTCACTATAGGGATAATCGCCCTGAGCAAAGACC” showed a binding signal of 1.46 ± 0.0793 log2FC.
As for “CTCGAGGATATCAAGATCTGGCCTCGGCATTTTAAAGGGAACCTCTAGCTAGCCGACTCACTATAGGGATAATCGCCCTGAGCAAAGACC”, the figure is 2.62 ± 0.0783 log2FC; as for “CTCGAGGATATCAAGATCTGGCCTCGGCATTTTAGCCGGAACCTCTAGCTAGCCGACTCACTATAGGGATAATCGCCCTGAGCAAAGACC”, -0.535 ± 0.111 log2FC.
As for “CTCGAGGATATCAAGATCTGGCCTCGGCGAGCTAAAAGGAACCTCTAGCTAGCCGACTCACTATAGGGATAATCGCCCTGAGCAAAGACC”, the figure is -0.842 ± 0.11 log2FC.
